# Source: PubChem BioAssay (NCI)
# The panel holds about 83,000 compounds, 20% with a hit somewhere; the sample as a whole holds those more often.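 Compound tested at a single concentration for 48 hours in 96-well plates; a percent growth value below 10 was scored as active.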 A number with no mark means an inactive call. The source made the active and inactive calls.
# Experiments:
# Experiment in all cases: NCI-60 one-dose screen, 48 h (100 = growth as untreated, 0 = no growth, -100 = all killed)
# Conditions in all cases: 10 µM unless noted
# SK-MEL-2 melanoma = test system: SK-MEL-2 melanoma
# EKVX NSCLC = test system: EKVX NSCLC
# SN12C renal = test system: SN12C renal
# UO-31 renal = test system: UO-31 renal
# TK-10 renal = test system: TK-10 renal
# ACHN renal = test system: ACHN renal
# CAKI-1 renal = test system: CAKI-1 renal
# A498 renal = test system: A498 renal
# CCRF-CEM leukemia = test system: CCRF-CEM leukemia
# MOLT-4 leukemia = test system: MOLT-4 leukemia
# SR leukemia = test system: SR leukemia
# RPMI-8226 leukemia = test system: RPMI-8226 leukemia
# OVCAR-8 ovarian = test system: OVCAR-8 ovarian
# OVCAR-5 ovarian = test system: OVCAR-5 ovarian
# OVCAR-4 ovarian = test system: OVCAR-4 ovarian
# SK-OV-3 ovarian = test system: SK-OV-3 ovarian
# IGROV1 ovarian = test system: IGROV1 ovarian
# OVCAR-3 ovarian = test system: OVCAR-3 ovarian
# HS 578T breast = test system: HS 578T breast
# NCI/ADR-RES ovarian = test system: NCI/ADR-RES ovarian
Structure (SMILES),growth (SK-MEL-2 melanoma),growth (EKVX NSCLC),growth (SN12C renal),growth (UO-31 renal),growth (TK-10 renal),growth (ACHN renal),growth (CAKI-1 renal),growth (A498 renal),growth (CCRF-CEM leukemia),growth (MOLT-4 leukemia),growth (SR leukemia),growth (RPMI-8226 leukemia),growth (OVCAR-8 ovarian),growth (OVCAR-5 ovarian),growth (OVCAR-4 ovarian),growth (SK-OV-3 ovarian),growth (IGROV1 ovarian),growth (OVCAR-3 ovarian),growth (HS 578T breast),growth (NCI/ADR-RES ovarian)
O=C1c2cc3c(cc2-c2c1c1cc(F)c(F)cc1c(=O)n2C[C@H](O)CO)OCO3,-26% (active),14.7%,-12.6% (active),-56.8% (active),-27.6% (active),-61.5% (active),-4.95% (active),-79.4% (active),-10.9% (active),-26% (active),-16.5% (active),-0.801% (active),4.44% (active),4.09% (active),7.88% (active),-4.97% (active),8.38% (active),-8.12% (active),42.1%,-17% (active)
CC(=O)CC(C)(C)c1ccc(Cl)cc1,108%,101%,97.7%,85.5%,114%,102%,90.2%,108%,101%,100%,101%,98.3%,101%,95.7%,93.6%,107%,96%,97.4%,99.5%,96.2%
COc1ccc(-c2csc(NC(=O)CN3CCN(c4cc5c(cc4F)c(=O)c(C(=O)O)cn5C4CC4)CC3)n2)cc1,-11.5% (active),26.2%,4.18% (active),21%,18%,11.8%,21.3%,-10.1% (active),22.2%,24.2%,16.7%,-9.43% (active),9.73% (active),37.4%,40.8%,-4.37% (active),38.5%,12.7%,16.5%,60.7%
CCN(C(=O)CN1CCN(c2cc3c(cc2F)c(=O)c(C(=O)O)cn3C2CC2)CC1)c1nc(-c2ccc(OC)cc2)cs1,79.2%,58.9%,9.96% (active),33%,77.2%,78%,75.7%,66.6%,61.2%,70.6%,23.7%,3.09% (active),59.6%,92%,37.2%,97.1%,67.4%,6.96% (active),81.8%,59.3%
Cn1c(=O)c2[nH]c(C(O)C(O)C(O)C(O)CO)nc2n(C)c1=O (stereo not given),104%,103%,107%,91.8%,103%,106%,102%,106%,105%,103%,105%,110%,108%,101%,116%,99.8%,106%,109%,107%,100%
Nc1nc2ccc(-c3nc4ccc5[nH]ncc5c4c4c3CCC4)cc2s1,21.5%,19.4%,28.4%,14.7%,22.3%,17.7%,1.07% (active),-9.59% (active),17.3%,18.5%,20.7%,-49% (active),28.6%,47.6%,19.3%,-21.7% (active),21.4%,39.4%,7.12% (active),27.8%
CNC(=O)c1cc(Oc2ccc3nc(NC(=O)Nc4ccc(N5CCC(N(C)C)CC5)cc4)sc3c2)ccn1,117%,115%,92.3%,87.7%,115%,74.1%,90.1%,81.6%,66.5%,61.4%,0.621% (active),74.2%,89.3%,114%,80.7%,102%,89%,90.1%,80.9%,110%
O=C(O)c1c([N+](=O)[O-])cnc2ccccc12,102%,58.2%,97.2%,64.9%,102%,111%,98%,118%,127%,105%,135%,108%,96.2%,99.1%,107%,93%,106%,118%,113%,96.7%
CCCCCCCCCCCCCCCCCCNC(=O)[C@H]1CSC(c2ccc(OC)c(F)c2)N1 (stereo not given in full),-54.1% (active),17.5%,-80.7% (active),66.6%,59.5%,87.8%,52.9%,64.9%,-14.4% (active),10% (active),-30.9% (active),-46.8% (active),-22.8% (active),-13.3% (active),76.9%,88.1%,30.2%,-3.45% (active),32.6%,-36.8% (active)
CC[C@]12C=CCN3CC[C@@]4(c5ccc(OC)cc5N(C)[C@H]4[C@@](O)(C(=O)OC)[C@@H]1OC(=O)CCC(=O)N[C@@H](Cc1c[nH]c4ccccc14)C(=O)OC)[C@@H]32,54.4%,93.3%,71.5%,83%,87.4%,93%,108%,83.4%,28.9%,-35.5% (active),-43.1% (active),-33.4% (active),93.9%,90.8%,89.9%,100%,101%,86.4%,79.4%,105%
COc1cc(OC)c(/C=C/S(=O)(=O)Cc2ccc(OC)c(N)n2)c(OC)c1,8.32% (active),37.3%,24.3%,31.9%,33.7%,28.3%,25.5%,-1.72% (active),9.98% (active),2.56% (active),0.349% (active),33.1%,11%,50.5%,42.1%,5.23% (active),26.4%,-27.7% (active),43.8%,10.2%
CCN(CC)CCCC(C)Nc1ccnc2c(OC)cccc12 (stereo not given),127%,112%,101%,87.4%,120%,122%,101%,135%,94.3%,102%,97.3%,103%,106%,102%,111%,117%,109%,146%,127%,110%
COc1cc2nc3cc([N+](=O)[O-])ccc3c(NCCCNCC(C)(C)O)c2cc1OC,-47.5% (active),-19.6% (active),-34.8% (active),1.88% (active),-31.7% (active),1.58% (active),18.4%,-82.2% (active),1.71% (active),10.5%,5.93% (active),-9.27% (active),-45% (active),-3.65% (active),-37.2% (active),-46% (active),-18% (active),-60.3% (active),-18.6% (active),87.6%
